Measured values reported in PubChem BioAssay AID1159580 (chemical genetic matrix, 2015).
In all, about 5,500 compounds went through this assay and about 2,000 (36%) were called active. Not shown: some 18% with an inconclusive outcome. Rule as the data show it: active = normalized growth mostly below about 0.91 (no sharp cut-off); inconclusive = no clear call, values can overlap the other calls; inactive = mostly above about 0.92. Some of the results follow.

Experiment: chemical genetic growth profiling, strain panel (AID 1159580);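 also: tested at 20 µM; growth read once vehicle control cultures reached saturation at 30 °C; 1 = growth at the plate median or of vehicle wells; lower values mean less growth of the strain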
Conditions: growth OD

Measured: normalized growth

OC(c1cc(C(F)(F)F)nc2c(C(F)(F)F)cccc12)C1CCCCN1 (stereo not drawn)
inactive: S. cerevisiae deletion strains, locus YJR066W, strain TOR1, hits give low values 0.936 | S. cerevisiae deletion strains, locus YJR075W, strain HOC1, hits give low values 0.978 | S. cerevisiae deletion strains, locus YKL009W, strain mrt4, hits give low values 0.987 | S. cerevisiae deletion strains, locus YKL068W, hits give low values 0.99 | S. cerevisiae deletion strains, locus YKL085W, strain MDH1 (second series), hits give low values 0.989 | S. cerevisiae deletion strains, locus YKL085W, strain MDH1, hits give low values 0.989 | S. cerevisiae deletion strains, locus YKL160W, strain elf1, hits give low values 0.99 | S. cerevisiae deletion strains, locus YKL190W, strain CNB1, hits give low values 0.99 | S. cerevisiae deletion strains, locus YKR001C, strain vps1, hits give low values 1 | S. cerevisiae deletion strains, locus YKR026C, strain gcn3, hits give low values 1.01 | S. cerevisiae deletion strains, locus YKR091W, strain srl3, hits give low values 1 | S. cerevisiae deletion strains, locus YLL001W, strain dnm1, hits give low values 1 | S. cerevisiae deletion strains, locus YLL026W, hits give low values 1.01 | S. cerevisiae deletion strains, locus YLL041C, strain sdh2, hits give low values 1.02 | S. cerevisiae deletion strains, locus YLR027C, strain aat2, hits give low values 0.996 | S. cerevisiae deletion strains, locus YLR039C, strain RIC1, hits give low values 1.12 | S. cerevisiae deletion strains, locus YLR058C, strain SHM2, hits give low values 0.991 | S. cerevisiae deletion strains, locus YLR102C, strain apc9, hits give low values 0.991 | S. cerevisiae deletion strains, locus YLR113W, strain HOG1, hits give low values 0.93 | S. cerevisiae deletion strains, locus YLR221C, strain rsa3, hits give low values 1.02 | S. cerevisiae deletion strains, locus YLR258W, strain gsy2, hits give low values 1.01 | S. cerevisiae deletion strains, locus YLR262C, strain YPT6 (second series), hits give low values 1.11 | S. cerevisiae deletion strains, locus YLR262C, strain YPT6, hits give low values 1.15 | S. cerevisiae deletion strains, locus YLR268W, strain sec22, hits give low values 0.975 | S. cerevisiae deletion strains, locus YLR320W, strain mms22, hits give low values 1.01 | S. cerevisiae deletion strains, locus YLR330W, strain CHS5, hits give low values 0.992 | S. cerevisiae deletion strains, locus YLR342W, strain FKS1 (second series), hits give low values 0.962 | S. cerevisiae deletion strains, locus YLR342W, strain FKS1, hits give low values 1.01 | S. cerevisiae deletion strains, locus YLR357W, strain rsc2, hits give low values 1.09 | S. cerevisiae deletion strains, locus YLR370C, strain arc18, hits give low values 1 | S. cerevisiae deletion strains, locus YLR371W, strain rom2, hits give low values 0.988 | S. cerevisiae deletion strains, locus YLR384C, strain iki3, hits give low values 1.01 | S. cerevisiae deletion strains, locus YLR418C, strain cdc73, hits give low values 0.931 | S. cerevisiae deletion strains, locus YML016C, strain PPZ1, hits give low values 0.989 | S. cerevisiae deletion strains, locus YML032C, strain rad52, hits give low values 0.978 | S. cerevisiae deletion strains, locus YML120C, strain ndi1, hits give low values 1 | S. cerevisiae deletion strains, locus YML124C, strain tub3, hits give low values 0.99 | S. cerevisiae deletion strains, locus YMR058W, strain fet3, hits give low values 0.997 | S. cerevisiae deletion strains, locus YMR078C, strain ctf18, hits give low values 0.994 | S. cerevisiae deletion strains, locus YMR125W, strain sto1, hits give low values 1 | S. cerevisiae deletion strains, locus YMR129W, hits give low values 0.997 | S. cerevisiae deletion strains, locus YMR205C, strain PFK2, hits give low values 1.01 | S. cerevisiae deletion strains, locus YMR223W, strain ubp8, hits give low values 0.973 | S. cerevisiae deletion strains, locus YMR231W, strain pep5, hits give low values 1.01 | S. cerevisiae deletion strains, locus YMR307W, strain GAS1, hits give low values 0.869 | S. cerevisiae deletion strains, locus YNL067W, strain RPL9B, hits give low values 0.981 | S. cerevisiae deletion strains, locus YNL071W, strain lat1, hits give low values 1.02 | S. cerevisiae deletion strains, locus YNL183C, strain NPR1, hits give low values 0.93 | S. cerevisiae deletion strains, locus YNL209W, strain ssb2, hits give low values 0.996 | S. cerevisiae deletion strains, locus YNL233W, strain BNI4, hits give low values 0.959 | S. cerevisiae deletion strains, locus YNL248C, strain rpa49, hits give low values 0.999 | S. cerevisiae deletion strains, locus YNL250W, strain rad50, hits give low values 0.986 | S. cerevisiae deletion strains, locus YNL271C, strain bni1, hits give low values 0.985 | S. cerevisiae deletion strains, locus YNL298W, strain CLA4, hits give low values 0.995 | S. cerevisiae deletion strains, locus YNL307C, strain MCK1, hits give low values 0.992 | S. cerevisiae deletion strains, locus YNL322C, strain KRE1 (second series), hits give low values 0.988 | S. cerevisiae deletion strains, locus YNL322C, strain KRE1, hits give low values 0.987 | S. cerevisiae deletion strains, locus YNR049C, strain mso1, hits give low values 1.01 | S. cerevisiae deletion strains, locus YNR052C, strain pop2, hits give low values 0.99 | S. cerevisiae deletion strains, locus YOL006C, strain TOP1, hits give low values 0.993 | S. cerevisiae deletion strains, locus YOL012C, strain htz1 0.986 | S. cerevisiae deletion strains, locus YOL147C, strain pex11, hits give low values 1.01 | S. cerevisiae deletion strains, locus YOR001W, strain rrp6, hits give low values 0.999 | S. cerevisiae deletion strains, locus YOR061W, strain CKA2, hits give low values 0.991 | S. cerevisiae deletion strains, locus YOR069W, strain VPS5, hits give low values 0.997 | S. cerevisiae deletion strains, locus YOR070C, strain gyp1, hits give low values 1.01 | S. cerevisiae deletion strains, locus YOR080W, strain dia2, hits give low values 1.02 | S. cerevisiae deletion strains, locus YOR083W, strain WHI5, hits give low values 1.03 | S. cerevisiae deletion strains, locus YOR106W, strain vam3, hits give low values 1.02 | S. cerevisiae deletion strains, locus YOR136W, strain idh2, hits give low values 0.988 | S. cerevisiae deletion strains, locus YOR144C, strain elg1, hits give low values 0.991 | S. cerevisiae deletion strains, locus YOR184W, strain ser1, hits give low values 0.997 | S. cerevisiae deletion strains, locus YOR231W, strain MKK1, hits give low values 0.959 | S. cerevisiae deletion strains, locus YOR265W, strain rbl2, hits give low values 1 | S. cerevisiae deletion strains, locus YOR270C, strain vph1, hits give low values 1.04 | S. cerevisiae deletion strains, locus YOR290C, strain snf2, hits give low values 0.991 | S. cerevisiae deletion strains, locus YOR316C, strain cot1, hits give low values 0.994 | S. cerevisiae deletion strains, locus YPL051W, strain arl3, hits give low values 1.01 | S. cerevisiae deletion strains, locus YPL078C, strain atp4, hits give low values 1 | S. cerevisiae deletion strains, locus YPL106C, strain sse1, hits give low values 0.999 | S. cerevisiae deletion strains, locus YPL240C, strain hsp82, hits give low values 1 | S. cerevisiae deletion strains, locus YPL256C, strain CLN2, hits give low values 0.946 | S. cerevisiae deletion strains, locus YPR119W, strain clb2, hits give low values 0.99 | S. cerevisiae deletion strains, locus YPR141C, strain kar3, hits give low values 0.988 | S. cerevisiae deletion strains, locus YPR163C, strain tif3, hits give low values 0.999 | S. cerevisiae deletion strains, locus YPR167C, strain met16, hits give low values 0.993 | S. cerevisiae deletion strains, strain wtn01, hits give low values 0.96 | S. cerevisiae strains, strain wild type, hits give low values 0.983
